This passage reports growth results from PubChem BioAssay (NCI).

Holding throughout (experiment): NCI-60 one-dose screen, 48 h (100 = growth as untreated, 0 = no growth, -100 = all killed)
Conditions in all cases: 10 µM

The subject of assay [1] is SR leukemia.
Assay [2] relates to RPMI-8226 leukemia.
For assay [3], the system named is OVCAR-8 ovarian.
For assay [4], the system named is OVCAR-5 ovarian.
Assay [5] has as its system OVCAR-4 ovarian.
In assay [6] the test system is SK-OV-3 ovarian.
The test system of assay [7] is IGROV1 ovarian.
In assay [8] the test system is OVCAR-3 ovarian.
The test system of assay [9] is HS 578T breast.
Assay [10] relates to NCI/ADR-RES ovarian.
The test system of assay [11] is T-47D breast.
In assay [12] the test system is BT-549 breast.
Assay [13] deals with MDA-MB-435 melanoma.
The test system of assay [14] is SW-620 colon.
The test system of assay [15] is MCF7 breast.
The test system of assay [16] is HCT-116 colon.
Assay [17] has as its system HCC-2998 colon.
Assay [18] concerns KM12 colon.
Assay [19] has as its system MDA-MB-468 breast.

About 83,000 compounds went through this panel and 20% of them were active in at least one assay; those are over-represented in the sample as a whole.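 For each line, cells grew in 96-well plates with the test compound present at a single concentration for 48 hours.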 A number with no mark means an inactive call. Active and inactive are the calls of the source. Rule for the calls: active = growth percent below 10; inactive = the rest.

Take `COc1cnc2c(c1)C(=O)c1c-2n(CCCNCCO)c(=O)c2cc(OC)c(OC)cc12`: the growth in [1] is 5.85% (active); in assay [2], 4.21% (active); in assay [3] it was 30.4%; in assay [4] it was 24%; in assay [5], 47.8%; in assay [6] it was 7.28% (active). Also, the growth in assay [7] was 27.2%; in assay [8], 3.13% (active); in assay [9], 105%; in assay [10], 88%; in [11], 10.1%; in assay [12] it was 40.7%. The growth was 49.7% in assay [13]; 38.4% in assay [14]; 5.82% (active) in [15]; 1.67% (active) in [16]; 30.3% in assay [17]; 54.5% in assay [18]. In assay [19], the growth was -48.8% (active).

With `Brc1ccc(N/N=C/c2c[nH]c3ccccc23)nc1`, the growth in assay [1] was 2.45% (active); in assay [2], 2.19% (active); in assay [3], 44.3%; in [4] it was 45.4%; in assay [5], 41.5%; in assay [6], 71%. The growth was 1.99% (active) in assay [7]; 19.5% in assay [8]; 51.7% in [9]; 5.81% (active) in [10]; 25.7% in [11]; -2.29% (active) in assay [12]. Moreover, the growth in assay [13] was 30.4%; in [14] it was 20.8%; in assay [15], 9.88% (active); in assay [16] it was 6.45% (active); in [17], -1.13% (active); in assay [18], 0.217% (active). In addition, in assay [19], the growth was -35.5% (active).

Regarding `Cc1ccc(-c2nc(Nc3ccccc3C(=O)O)c3ccccc3n2)cc1`, the growth in [1] was 18.6%; in assay [2], 17.1%; in [3], 30.5%; in [4] it was 65.9%; in assay [5], 21.8%; in assay [6] it was 31.3%. For the same compound, the growth was 31.1% in assay [7]; 6.01% (active) in assay [8]; -9.53% (active) in assay [9]; 5.16% (active) in assay [10]; 10.7% in [11]; -23.5% (active) in [12]. For the same compound, the growth in assay [13] is 23.4%; in assay [14], 14.5%; in assay [15], 7.7% (active); in assay [16], 6.7% (active); in [17], 5.44% (active); in assay [18] it was 8.37% (active). In addition, the growth in [19] was -26.9% (active).

Consider `CN1CCN(Cc2ccc(NC(=O)c3cncc(C#Cc4cnc5ccc(N[C@H]6CCOC6)nn45)c3)cc2C(F)(F)F)CC1`, for which the growth was -21.7% (active) in [1]; -35.1% (active) in [2]; -94.4% (active) in assay [3]; -72% (active) in [4]; -65.3% (active) in [5]; -63.8% (active) in assay [6]. In addition, the growth in [7] was -74.6% (active); in [8] it was -93.7% (active); in assay [9], -42.7% (active); in assay [10], 13.7%; in assay [11], -64.7% (active); in assay [12] it was -67.7% (active). For the same compound, the growth in assay [13] was -79.6% (active); in [14], -69.8% (active); in assay [15], -84.4% (active); in [16] it was -62.6% (active); in assay [17] it was -96.4% (active); in assay [18], -89.7% (active). Moreover, the growth in assay [19] is -94% (active).

`O=C(NO)c1ccc(CN2CCN(c3nc(-c4ccccc4)c4ccccc4n3)CC2)cc1`: the growth in assay [1] was 8.6% (active); in assay [2], 24.5%; in [3] it was 8.54% (active); in assay [4] it was 19.3%; in assay [5], 22.7%; in assay [6], -22.2% (active). For the same compound, the growth in assay [7] is 17.8%; in assay [8], 27.6%; in assay [9], 49.1%; in assay [10] it was -36.1% (active); in [11] it was 8.88% (active); in assay [12] it was 35.8%. In addition, the growth in assay [13] is 27.8%; in [14], 15.6%; in assay [15], 9.79% (active); in assay [16], 18.9%; in [17], 12.6%; in assay [18] it was 18.7%. Further, the growth in assay [19] was -14.2% (active).

Turning to `COc1cccc2nc(Nc3cccc(NC(=O)c4ccc(CN5CCCN(C)CC5)c(C(F)(F)F)c4)c3)ccc12`, the growth in assay [1] was -27.1% (active); in [2] it was -39.4% (active); in assay [3], -69.3% (active); in assay [4], -100% (active); in assay [5], -84.4% (active); in assay [6], -72.8% (active). Besides, the growth in [7] is -85.2% (active); in assay [8] it was -58.6% (active); in assay [9], -61.7% (active); in assay [10], -77.9% (active); in assay [11], -55.9% (active); in assay [12] it was -92.5% (active). Moreover, the growth in assay [13] was -100% (active); in assay [14], -97.5% (active); in [15], -90% (active); in assay [16], -64.7% (active); in assay [17], -96.6% (active); in [18], -63.9% (active). For the same compound, the growth in assay [19] is -87.9% (active).

For `CC(C)(C)c1ccc(NCc2cn(-c3ccc(C(=O)O)cc3)nc2-c2ccc(C#N)cc2)cc1`, the growth was 5.39% (active) in assay [1]; 14.6% in assay [2]; 28.5% in assay [3]; 32.6% in assay [4]; 36.7% in assay [5]; 112% in assay [6]. Also, the growth is 36.5% in assay [7]; 19.7% in assay [8]; 37.4% in [9]; 11.7% in [10]; 21.4% in assay [11]; -2.13% (active) in assay [12]. In addition, the growth is 34% in assay [13]; 32.2% in assay [14]; 6.04% (active) in [15]; -13.9% (active) in assay [16]; -66.6% (active) in [17]; -38.3% (active) in assay [18]. The growth in [19] was 19%.

For the compound `CN(C)CCNC(=O)OCCCCOc1cc(O)c2c(=O)cc(-c3ccccc3)oc2c1`, the growth in assay [1] is -28.9% (active); in [2], -9.41% (active); in assay [3], 3.84% (active); in assay [4] it was -4.32% (active); in assay [5], -16.2% (active); in assay [6], 99.1%. In addition, the growth was -9.88% (active) in [7]; -77.1% (active) in [8]; 40.7% in [9]; 27.9% in assay [10]; -65.8% (active) in assay [11]; -59.9% (active) in assay [12]. Besides, the growth was -51% (active) in assay [13]; -31.7% (active) in [14]; -89.8% (active) in [15]; -68.9% (active) in assay [16]; -50.8% (active) in assay [17]; -49.8% (active) in [18]. Further, in assay [19], the growth is -81.1% (active).

`COc1cc2c(cc1OC)/C(=C\c1sc(Nc3ccc(O)cc3)nc1O)C(C(=O)O)=N2`: the growth in [1] was 17%; in assay [2], 16.1%; in assay [3], 22.8%; in assay [4], 34.6%; in assay [5], 54%; in [6], 47.3%. Further, the growth in [7] is 34.3%; in assay [8] it was 3.64% (active); in assay [9] it was 31%; in assay [10], 85.4%; in assay [11], 46.7%; in assay [12], 57.2%. The growth is -77.3% (active) in assay [13]; 26.8% in [14]; 12.3% in assay [15]; 21.4% in assay [16]; 36.7% in [17]; 20.9% in assay [18]. The growth in assay [19] was -1.14% (active).

`CC(=O)Nc1ccc(-n2cnc3cc(-c4ccc(NS(C)(=O)=O)cc4)ccc32)cc1`: the growth in [1] is 21.8%; in [2], 55.8%; in [3], 66.9%; in assay [4] it was 79.3%; in assay [5] it was 60%; in assay [6], 87.9%. Besides, the growth was 36.4% in assay [7]; 63.1% in [8]; 57.9% in assay [9]; 70.5% in assay [10]; 63.2% in [11]; 75.4% in [12]. For the same compound, the growth in assay [13] is 51.7%; in assay [14], 71.5%; in assay [15] it was 16.8%; in assay [16], 33.9%; in assay [17], 21.5%; in assay [18], 39.8%. The growth in assay [19] was 54.6%.

For `COC1=C[C@@]23CCC(=O)N2CCc2cc4c(cc2[C@H]3[C@H]1OC(=O)C(C)(C)O)OCO4`, the growth was 96.1% in assay [1]; 92.3% in assay [2]; 109% in assay [3]; 101% in assay [4]; 98.6% in assay [5]; 120% in assay [6]. The growth was 103% in assay [7]; 106% in [8]; 98.1% in [9]; 97.4% in [10]; 91.6% in [11]; 98.9% in [12]. For the same compound, the growth in assay [13] is 98.4%; in [14], 105%; in [15] it was 92.7%; in assay [16] it was 101%; in assay [17] it was 103%; in assay [18], 101%. Moreover, the growth in assay [19] was 91.5%.

For `COc1ccc(OC)c(/C=N/NC(=O)c2ccc3nc(-c4ccc(Cl)cc4)[nH]c3c2)c1`, the growth is 68.6% in assay [1]; 37.7% in [2]; 82.8% in [3]; 104% in assay [4]; 61.1% in assay [5]; 84.9% in [6]. Also, the growth was 92.2% in assay [7]; 89.2% in assay [8]; 51.2% in [9]; 88.8% in assay [10]; 38.2% in [11]; 74.3% in [12]. The growth in assay [13] was 85.7%; in assay [14], 92%; in assay [15], 51.9%; in assay [16], 56.9%; in assay [17] it was 85.4%; in assay [18], 76.7%. Moreover, the growth in [19] was 69.6%.
